HCMV antiviral: human cytomegalovirus inhibition; HFF cells, HCMV-luciferase reporter, 72 h; stronger effect = lower value; actives 4.5% (n = 410,000); AID 1259415; activity change, negative = inhibition, % at 57.5 µM; in the data active = activity change below about -60%; inconclusive = no clear call, values can overlap the other calls; inactive = above about -39%
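Screen run at 2 compound doses on HFFs infected with reporter HCMV, MOI 1 PFU/cell. Luciferase activity from cell lysates at 72 h post infection gave inhibition relative to buffer-only and Salinomycin wells.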
HCV inhibitor: inhibitors of hepatitis C virus infection; Huh7.5.1 HCVcc-Cre infection, luciferase reporter, 44 h; Potency, µM (doses to about 41.8 µM), for the others: at the highest dose activity change, negative = inhibition, most hits filed as inhibitors; actives 3.4% (n = 340,000); active = well fitted inhibition curve with a large enough effect; inconclusive = small, poorly fitted or top-dose-only effect, or another doubt; inactive = no such curve, though single readings can be large or run the other way; also: potency is read from the fitted curve at half-maximal effect
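Infectious HCVcc-Cre (~0.5 moi) was added to cells just after compound, with cells seeded 4 h earlier at 1,000 per well. Luciferase activity after 44 h culture reported infection; substrate was incubated 15 min at room temperature before reading.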
MARV entry inh: inhibitors of Marburg virus binding or cell entry. Potency, µM (highest dose often 37.8 µM), for inactives: at the highest dose activity change, negative = inhibition, hits mostly inhibitors. actives 1.8% (n = 300,000). Marburg virus pseudotyped entry inhibition, cell reporter. AID 540276; calls by dose curve; tested in HEK293 cells; also: potency is read from the fitted curve at half-maximal effect
Lassa entry inh: Lassa virus entry inhibition. actives 1.2% (n = 300,000). AID 540256. Lassa virus pseudotype entry inhibition, cell reporter. Potency, µM (titrated, usually from 37.9 µM), inactives show at the highest dose activity change, negative = inhibition, hits mostly inhibitors; calls by dose curve; tested in HEK293 cells; also: potency is read from the fitted curve at half-maximal effect; nearly all actives have a fitted effect of over 50% in size
FMDV inh: foot and mouth disease virus antiviral activity | FMDV antiviral cell-based qHTS | actives 1.2% (n = 410,000) | Potency, µM (highest dose often 57.9 µM), without a hit: at the highest dose activity change, negative = inhibition, hits mostly inhibitors; calls by dose curve; tested in HEK293T cells; also: read-out not given here; potency is read from the fitted curve at half-maximal effect; nearly all actives have a fitted effect of over 45% in size
Starred values were filed as active, the others as inactive; ? = inconclusive; · = not tested or not shown; + = active, no number; [ ] = remark or other dose. A selection: hits, their analogues and other compounds. The true share with any hit is near 7.9%. % is scaled to controls: 0 for no effect and ±100 for the full control effect.

SMILES | HCMV antiviral | HCV inhibitor | MARV entry inh | Lassa entry inh | FMDV inh
COc1cccc(CO[C@H]2C=C[C@@H](c3ccccc3)O[C@H]2CN=[N+]=[N-])c1 | · | · | -17%[14.2 µM] | · | ·
CCCC[C@H](CCC(=O)Nc1ccc(C(=O)OC)cc1)C(=O)O | · | · | 18%[46.1 µM] | · | ·
COc1cc2c(cc1OC)C(C)N(C(=O)C(NC(=O)c1ccccc1)C(C)C)CC2 (centres undefined) | 65 | ? | 0%[46.1 µM] | -30% | -10%
O=C1NC(Cc2ccccc2)c2nc3cc(Cl)ccc3c(=O)n2-c2ncccc21 (centres undefined) | -67* | · | · | · | ?
CCOc1ccc(NC(=O)c2ccccn2)cc1 | ? | 2% | 0.32µM* | 0.28µM* | 3.2µM*
CCCCC(=O)/C=C/n1c(=S)oc2ccccc21 | -101* | ? | 18µM* | 14% | ?
CCOc1ccc(Cc2nnc(SCC(=O)Nc3ccccc3)n(N)c2=O)cc1 | -18 | ? | -2%[46.1 µM] | ? | 4%
O=C(COc1ccc(Br)cc1Br)NC(=O)NC1CCCC1 | 59 | 10% | ? | -9% | 29%
Cc1ccc(-c2nc3n(n2)Cc2ccccc2-3)cc1 | 92 | 2% | ? | ? | -84%
Cc1ccc(C)c(CN2C(=O)c3ccccc3S(=O)c3ccc(C(=O)N4CCN(c5cccc(Cl)c5)CC4)cc32)c1 (centres undefined) | -32 | · | ? | ? | ?
O=C(c1n[nH]c(=O)c2ccccc12)N1CCN(c2ccc(F)cc2)CC1 | -102* | -2% | -4% | -14% | ?
COc1cc2c(cc1NC(=O)c1ccc(C)c([N+](=O)[O-])c1)oc1ccccc12 | 87 | ? | ? | -3% | -15%
COc1cccc(N2CCN(C(=O)CCCCCNc3nc(=S)[nH]c4ccccc34)CC2)c1 | -62* | 11µM* | ? | -18% | 25µM*
CCN(CC)c1ccc(NC(=O)CSc2nc(C3CC3)nc3ccccc23)cc1C | ? | ? | 4.5µM* | ? | -11%
CNc1ccc(Br)cc(C(=O)/C=C/c2cccc(OC)c2)c1=O | -85* | 11µM* | ? | ? | ?
CSC1=C(C#N)[C@H](c2ccc(C)s2)CC(=O)N1 | · | · | 0% | · | ·
CCN(c1ccccc1)S(=O)(=O)c1ccc(C(=O)NCC(c2ccccc2OC)N2CCCC2)cc1 (centres undefined) | -8 | 25µM* | ? | ? | -16%
COC1=C[C@H](C(=O)NCc2ccc(Cl)cc2)C(C)C(c2ccccc2)CC1=O (some centres undefined) | · | · | -1%[14.2 µM] | · | ·
Cc1oc(C(C)(C)C)cc1C(=O)N1CCN(c2ncccc2C(F)(F)F)CC1 | -23 | -2% | -2% | -23% | -23%
C/C(=N\NC(=S)Nc1c(C)cccc1C)c1ccc(OC(F)F)cc1 | -86* | ? | ? | ? | -9%
COc1ccc(S(=O)(=O)NC2CCCC2)cc1Br | 3 | 9% | 12% | -1% | 41%
CC(C)Oc1ccc(C(CCN)C2CCCCC2)cc1 (centres undefined) | -99* | ? | ? | ? | -25%
CC(C)Oc1cccc(C(=O)C2CCCN(Cc3ccc4nonc4c3)C2)c1 (centres undefined) | -20 | ? | ? | ? | -17%
CN(CCc1ccccc1)Cc1c[nH]c2ccccc12 | -99* | 0% | · | · | -25%
COc1ccc2c3c(n(C)c2c1)[C@@H](CO)N(C(=O)NC1CCCCC1)CC31CCN(C)CC1 | -32 | · | · | · | ·
SMILES | HCMV antiviral | HCV inhibitor | MARV entry inh | Lassa entry inh | FMDV inh
COc1ccc(-c2nc3ccccn3c2CN2CCN(c3ccccc3F)CC2)cc1 | -61* | ? | -18%[46.1 µM] | -13% | -27%
COc1ccccc1N1CCN(C(=O)c2ccc(-c3ccc(Cl)cc3)o2)CC1 | -12 | 3.2µM* | · | · | -21%
O=C(CSc1nc2nc(-c3cccs3)cc(C(F)(F)F)c2c(=O)[nH]1)Nc1ccc(F)c(F)c1 | -97* | ? | ? | ? | ?
CCOc1ccccc1N=Nc1c(C)[nH]n(C(N)=S)c1=O | -85* | 10µM* | 14%[46.1 µM] | 12%[46.1 µM] | -22%
C=C(C)c1cccc(C(C)(C)NC(=O)Nc2ccc(OC)nc2)c1 | ? | ? | 23%[46.1 µM] | ? | -18%
COc1cccc(-c2nn(C)c3sc(C(=O)N4CCN(c5cccc(C(F)(F)F)c5)CC4)cc23)c1 | 2 | · | -2%[46.1 µM] | -27%[46.1 µM] | -26%
O=C(N/N=C/c1c[nH]c2ccccc12)C1CC1c1ccccc1 (centres undefined) | -17 | ? | ? | 2.8µM* | ?
CCOc1ccccc1-c1noc(CSc2nnc(-c3ccccc3)n2-c2cccc(C)c2)n1 | -3 | · | -18%[46.1 µM] | -27%[46.1 µM] | -28%
CCn1c(SCC(=O)Nc2ccc(OC)cc2)nc2nc3c(cc2c1=O)COC(C)(C)C3 | ? | ? | · | · | -6%
CCc1ccc(/C=C2\SC(=S)N(CCCC(=O)N3CCN(C)CC3)C2=O)cc1 | -101* | · | · | · | 15%
NC(=O)c1nsc(C(=O)N(c2ccccc2)C(C(=O)NCc2ccc(F)cc2)c2ccco2)c1N (centres undefined) | ? | ? | ? | ? | -18%
Nc1ccc(Br)c[n+]1Cc1cccc2cccnc12 | -20 | -4% | 10µM* | -17%[46.1 µM] | -17%
CCCN1C(C(=O)c2ccccc2)=C(OC(=O)c2ccc(C)cc2)c2ccccc2S1(=O)=O | -85* | · | -6%[46.1 µM] | ? | -13%
CC(=O)c1ccc(N2CCN(C(=O)c3ccccc3SCC(=O)NCc3ccco3)CC2)c(F)c1 | 5 | 13µM* | ? | -4% | ?
CCCN1C(C(=O)c2ccccc2)=C(OC(=O)c2ccc(F)cc2)c2ccccc2S1(=O)=O | -90* | · | -14%[46.1 µM] | -21%[46.1 µM] | -8%
COc1ccc(NC(=O)c2oc3ccccc3c2NC(=O)C2CC2)cc1 | -23 | -26% | 3% | -11% | -13%
Cn1cc(S(=O)(=O)c2ccc(Cl)cc2)c(=O)c2cc(F)c(N3CCCCCC3)cc21 | -8 | · | · | -2%[46.1 µM] | -28%
Cc1cc(C)c(NS(=O)(=O)c2cc(-c3onc(C)c3C)ccc2C)c(C)c1 | -62* | · | · | -11%[46.1 µM] | 4%
